The text below walks through data of PubChem BioAssay (NCI).

Holding throughout (experiment): NCI-60 one-dose screen, 48 h (100 = growth as untreated, 0 = no growth, -100 = all killed)
Common to all, as to settings: 10 µM unless noted

For assay [1], the system named is RPMI-8226 leukemia.
For assay [2], the system named is OVCAR-8 ovarian.
The test system of assay [3] is OVCAR-5 ovarian.
Assay [4] relates to OVCAR-4 ovarian.
Assay [5] concerns SK-OV-3 ovarian.
The subject of assay [6] is IGROV1 ovarian.
Assay [7] has as its system OVCAR-3 ovarian.
For assay [8], the system named is HS 578T breast.
For assay [9], the system named is NCI/ADR-RES ovarian.
For assay [10], the system named is T-47D breast.

SMILES strings stand for the structures. About 83,000 compounds went through this panel and 20% of them were active in at least one assay; those are over-represented in the sample as a whole.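 Plates (96-well) were seeded with cells, treated with compound at one concentration, and incubated for 48 hours before percent growth was determined.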 A number with no mark means an inactive call. Active and inactive are the calls of the source. Rule for the calls: active = growth percent below 10; inactive = the rest.

As for `COc1ccc(-c2nc(C#N)c(NCC(c3ccc(Cl)cc3)N3CCCCC3)o2)cc1` (stereo not given), the growth in assay [1] was 85.6%; in assay [2], 101%; in assay [3], 96%; in [4], 87.5%; in assay [5], 109%; in assay [6], 85.8%. In addition, the growth in [7] was 95.1%; in assay [8], 97.3%; in [9], 87.1%; in assay [10], 94.8%.
For `Nc1c(C(=O)Nc2ccccn2)sc2nc3c(cc12)CCCC3`, the growth in assay [1] is 55.9%; in assay [2] it was 65%; in assay [3] it was 77.6%; in assay [4], 74.9%; in [5], 42.4%; in [6], 55.2%. The growth was 23.9% in assay [7], 39.7% in assay [8], 28.2% in assay [9] and 43% in assay [10].
Take `CC(=O)c1ccc(NC(=O)CSc2nnc(-c3cc(-c4ccc(C)cc4)nc4ccccc34)o2)cc1`: the growth was 7.74% (active) in [1]; 49.3% in assay [2]; 101% in assay [3]; -12.5% (active) in assay [4]; 81.7% in assay [5]; 57.3% in assay [6]. In addition, the growth in assay [7] is 77.4%; in assay [8], 23.3%; in assay [9], 60.2%; in assay [10] it was 44.8%.
`CC(C)(C)c1nc2c(s1)c1nc(N)ncc1c1ccc(NS(=O)(=O)c3c(F)cccc3F)c(F)c12`: the growth in assay [1] was 68.9%; in assay [2], 61.1%; in assay [3] it was 104%; in assay [4], 60.7%; in [5], 13.7%; in assay [6], 38.5%. In addition, the growth in assay [7] was 80.7%; in assay [8], 60.4%; in assay [9], 80.6%; in assay [10], 42.9%.
As to `COc1ccc2c(c1)OC13Oc4cc(OC)ccc4C=C1CCCCC3=C2`, the growth in assay [1] is 97.8%; in assay [2], 92.5%; in [3], 104%; in assay [4], 104%; in assay [5] it was 80.8%; in [6] it was 99.3%. The growth in assay [7] was 108%; in [8], 99.4%; in [9], 96.9%; in [10], 67.6%.
For `Cc1cc(C)n(-c2nc(-c3cccs3)c(C#N)c(=O)[nH]2)n1`, the growth in [1] is 105%; in [2] it was 102%; in assay [3], 105%; in assay [4], 91.1%; in [5], 90.9%; in assay [6], 108%. For the same compound, the growth was 94.7% in [7], 106% in [8], 85.7% in [9] and 80.6% in assay [10].
With `Nc1ccccc1NS(=O)(=O)c1ccc(Cl)cc1`, the growth in assay [1] was 95%; in assay [2] it was 108%; in [3] it was 95.3%; in [4] it was 100%; in assay [5] it was 105%; in assay [6] it was 98.3%. The growth in [7] was 105%; in [8], 98.6%; in [9], 97.3%; in [10] it was 106%.
`COC(=O)c1cncc(C(=O)Nc2ccc(-n3cnc4ccccc43)cc2)c1`: the growth in assay [1] is 74.5%; in [2], 97.2%; in assay [3], 101%; in assay [4], 107%; in assay [5] it was 108%; in assay [6] it was 90.5%. Also, the growth was 108% in assay [7], 107% in assay [8], 94.9% in assay [9] and 74.8% in assay [10].
For `N#CCNc1ccc(C(=O)O)cc1`, the growth in [1] was 102%; in assay [2], 102%; in [3] it was 120%; in [4] it was 117%; in assay [5], 105%; in [6], 103%. In addition, the growth was 110% in [7], 105% in assay [8], 105% in assay [9] and 99.2% in assay [10].
With `COc1ccccc1N1CCN(CCCOc2ccc(C(=O)/C=C3/C(=O)Nc4ccccc43)cc2)CC1`, the growth was 34.9% in [1]; 65.9% in [2]; 32.4% in [3]; 45.2% in assay [4]; 79.7% in [5]; 67.7% in assay [6]. The growth in assay [7] is 66.1%; in assay [8] it was 26.7%; in assay [9], 73%; in assay [10], 33.3%.
For the compound `CC(=O)OCC1OC(OC2C(COC(C)=O)OC(OCCC[S-])C(OC(C)=O)C2OC(C)=O)C(OC(C)=O)C(OC(C)=O)C1OC(C)=O.[Au+].c1ccc(CN2[CH-]N(Cc3ccccc3)C(c3ccccc3)=C2c2ccccc2)cc1` (stereo not given), the growth in [1] is -6.87% (active); in assay [2], 22%; in assay [3], 62.4%; in [4] it was 17.5%; in assay [5] it was 13%; in [6], 35.3%. Besides, the growth in [7] was -2.96% (active); in assay [8], 47.5%; in [9], 96.6%; in assay [10] it was 18.8%.
On to `COC(=O)c1nc(-c2ccccc2)oc1S(=O)(=O)n1nc(C)cc1N`, for which the growth was 53.2% in assay [1]; 95.3% in assay [2]; 103% in [3]; 104% in assay [4]; 106% in [5]; 61% in assay [6]. Further, the growth is 20.4% in assay [7], 93.6% in assay [8], 101% in assay [9] and 22.5% in assay [10].
Take `COc1cc(C2=NNC(c3ccc(N(C)C)cc3)C2)cc(OC)c1OC` (stereo not given): the growth in assay [1] is 16%; in assay [2] it was 24.7%; in assay [3], 30.4%; in assay [4], 52.2%; in assay [5], 19.5%; in [6], 35.4%. In addition, the growth in assay [7] is 5.84% (active); in assay [8] it was -21.7% (active); in assay [9] it was -20.7% (active); in [10], 45.8%.
With `CC(=O)Oc1ccc(O)cc1`, the growth in [1] is 69.5%; in [2] it was 90%; in assay [3], 115%; in assay [4], 105%; in [5] it was 110%; in assay [6], 107%. The growth in assay [7] is 111%; in assay [8] it was 105%; in assay [9], 91.6%; in assay [10] it was 118%.
As for `CC1CCN(CCCCCOc2ccc3oc4ccccc4c(=O)c3c2)CC1`, the growth in assay [1] is 60.1%; in assay [2], 81%; in assay [3] it was 88.4%; in assay [4], 77.3%; in assay [5], 93.9%; in assay [6], 68.9%. The growth is 87.6% in [7], 70.3% in assay [8], 78.3% in assay [9] and 67.6% in assay [10].
As for `COc1cc(-c2cn(-c3ccc(Cl)c(Cl)c3)c(=O)[nH]2)cc(OC)c1OC`, the growth was 99.3% in assay [1]; 95.1% in assay [2]; 87.6% in assay [3]; 98.9% in assay [4]; 88.3% in [5]; 136% in assay [6]. Also, the growth was 99.5% in [7], 95.3% in assay [8], 95.5% in assay [9] and 90.1% in [10].
Regarding `CCCn1c2cc(OCc3cn(-c4ccc(Cl)cc4)nn3)ccc2c2ccnc(C)c21`, the growth in assay [1] is 23.3%; in assay [2], 49.9%; in assay [3] it was 78%; in [4] it was 55.5%; in [5], 73.9%; in [6] it was 74%. Also, the growth in assay [7] was 59.3%; in assay [8], 75%; in assay [9], 66.3%; in assay [10] it was 52.2%.
With `COc1cccc(NC(=O)Nc2ccc(Oc3ncnc4[nH]c(C)c(C)c34)cc2)c1`, the growth was 72.4% in [1]; 77% in assay [2]; 129% in assay [3]; 99.2% in assay [4]; 107% in [5]; 52% in assay [6]. Further, the growth in assay [7] is 103%; in assay [8], 84.8%; in [9], 83.5%; in assay [10], 95.2%.
For `CCN1CCC[C@H]1c1cc(O)c2c(c1OC)C[C@H]1C[C@H]3[C@H](N)C(=O)C(C(N)=O)=C(O)[C@@]3(O)C(=O)C1=C2O`, the growth in assay [1] is -18.8% (active); in [2], -0.399% (active); in [3] it was 4.81% (active); in [4], -0.794% (active); in assay [5], -1.89% (active); in [6] it was -5.97% (active). Besides, the growth in [7] is 2.36% (active); in [8] it was -3.05% (active); in assay [9], 9.29% (active); in assay [10], -8.2% (active).
With `CNCc1cccc2c1OCCOCCOCCN(CCN1CCOCC1)S(=O)(=O)c1ccc(cc1)-c1cnc(N)c(n1)C(=O)N2`, the growth in assay [1] was 54.8%; in [2] it was 62.2%; in [3], 119%; in assay [4], 54.8%; in assay [5] it was 17.3%; in [6], 47.9%. Besides, the growth in [7] was 49.4%; in assay [8], 47.5%; in assay [9] it was 108%; in assay [10], 101%.
For the compound `CN1CCN(CC#CCOC(=O)CNC(=O)[C@]23CCC(C)(C)C[C@H]2C2=CC[C@@H]4[C@@]5(C)CC[C@H](O)C(C)(C)[C@@H]5CC[C@@]4(C)[C@]2(C)CC3)CC1`, the growth was 76.8% in [1]; 81.3% in assay [2]; 101% in assay [3]; 105% in [4]; 86.2% in assay [5]; 90.4% in [6]. Further, the growth was 94.6% in assay [7], 95.5% in assay [8], 87.6% in assay [9] and 75.5% in [10].
On to `CCOC(=O)c1c(-c2ccc(O)cc2)c(C#N)c2c(C#N)c(N)nn2c1N`, for which the growth in assay [1] is 38.7%; in assay [2], 70.8%; in [3], 89.3%; in [4] it was 81%; in assay [5] it was 75.5%; in assay [6], 52.3%. Moreover, the growth in assay [7] is 66.3%; in assay [8] it was 70.2%; in [9] it was 95.9%; in [10] it was 28.2%.
As to `CCOC(=O)NC(Cc1ccccc1)c1ccccc1` (stereo not given), the growth was 98.2% in assay [1]; 104% in assay [2]; 106% in [3]; 106% in [4]; 108% in assay [5]; 103% in assay [6]. Further, the growth in assay [7] was 119%; in assay [8] it was 102%; in assay [9], 98.2%; in assay [10], 99.6%.
Regarding `COc1cc2c(Nc3ccc(NC(=O)Nc4ccc(Cl)c(C(F)(F)F)c4)c(Cl)c3)ncnc2cc1OCCCN1CCN(C)CC1`, the growth is -39% (active) in assay [1]; 13% in assay [2]; 31% in assay [3]; -9.14% (active) in assay [4]; 20.4% in assay [5]; -2.58% (active) in assay [6]. Besides, the growth in assay [7] is 11%; in assay [8] it was -8.65% (active); in assay [9] it was 93.3%; in [10], 22.2%.
As for `CCCCc1ccc(N=Nc2ccc(OCC[N+](C)(C)C)cc2)cc1`, the growth is 17.8% in assay [1]; 26.8% in assay [2]; 76.2% in assay [3]; 71.8% in assay [4]; 74.8% in [5]; 19.2% in assay [6]. Further, the growth in assay [7] is 30.2%; in [8], 72.3%; in assay [9] it was 104%; in assay [10], 88.7%.
On to `Cn1c2ccccc2c2c(OC(=O)c3ccccc3)c3c(nc21)-c1ccccc1C3`, for which the growth is 96.2% in assay [1]; 92.7% in assay [2]; 112% in assay [3]; 95.7% in assay [4]; 92% in assay [5]; 82.5% in [6]. Further, the growth is 99.1% in assay [7], 107% in assay [8], 99% in assay [9] and 63.7% in [10].
